Assay results from the supplement of paper PMC11732987, “Enantioselective OTUD7B fragment discovery through chemoproteomics screening and high-throughput optimisation” (Communications Chemistry, 2025).

Tests used:
Assay in all cases: log2 ratio of Biotin-Ahx-Ub-VS probe labelling (fragment/DMSO); higher = less target engagement (more negative = stronger competition), active = hit call of the paper (q ≤ 0.05, log2 ratio ≤ -1)
Settings in all cases: compound concentration: 200 uM; treatment time: 3 h
[1] = biological target: T1, ALG13 (UniProt Q9NP73)
T1 sequence (whole entry): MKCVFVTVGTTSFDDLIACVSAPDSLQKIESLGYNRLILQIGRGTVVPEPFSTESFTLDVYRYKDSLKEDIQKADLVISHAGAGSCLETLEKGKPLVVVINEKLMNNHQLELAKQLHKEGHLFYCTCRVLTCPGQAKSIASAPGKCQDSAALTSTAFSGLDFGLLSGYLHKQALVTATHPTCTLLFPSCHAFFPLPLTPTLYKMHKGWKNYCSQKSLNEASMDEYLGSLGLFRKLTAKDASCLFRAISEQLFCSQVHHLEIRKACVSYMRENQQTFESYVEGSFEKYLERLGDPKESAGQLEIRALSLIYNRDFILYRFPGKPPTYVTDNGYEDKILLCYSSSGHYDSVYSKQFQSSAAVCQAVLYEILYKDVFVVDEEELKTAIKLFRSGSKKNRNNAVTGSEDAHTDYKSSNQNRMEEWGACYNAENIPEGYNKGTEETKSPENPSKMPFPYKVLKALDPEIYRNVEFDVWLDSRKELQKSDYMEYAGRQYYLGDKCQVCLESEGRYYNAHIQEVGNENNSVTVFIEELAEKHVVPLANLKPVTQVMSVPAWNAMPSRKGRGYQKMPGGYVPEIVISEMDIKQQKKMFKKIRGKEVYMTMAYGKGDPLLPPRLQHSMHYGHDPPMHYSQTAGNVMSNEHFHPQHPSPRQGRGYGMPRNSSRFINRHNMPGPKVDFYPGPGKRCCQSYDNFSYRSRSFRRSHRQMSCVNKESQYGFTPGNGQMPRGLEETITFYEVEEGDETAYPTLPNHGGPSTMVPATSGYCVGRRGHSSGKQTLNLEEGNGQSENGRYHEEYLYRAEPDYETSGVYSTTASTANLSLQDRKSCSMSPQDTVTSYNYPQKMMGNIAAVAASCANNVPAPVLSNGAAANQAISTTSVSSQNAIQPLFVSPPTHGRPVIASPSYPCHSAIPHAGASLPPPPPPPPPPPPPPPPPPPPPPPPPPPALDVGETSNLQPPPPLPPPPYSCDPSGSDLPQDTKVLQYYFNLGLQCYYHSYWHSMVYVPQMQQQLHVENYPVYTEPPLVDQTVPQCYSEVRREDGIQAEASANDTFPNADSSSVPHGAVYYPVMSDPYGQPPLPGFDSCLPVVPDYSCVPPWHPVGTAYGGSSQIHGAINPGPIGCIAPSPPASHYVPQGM
Procedure, shortened: (§1)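 Each value is an average log2 ratio of fragment to vehicle, tested by unpaired t-test. The underlying Spectronaut label-free quantities were global-median-normalised, and only proteins with ≥2 unique peptides were included. Triplicate HEK293T lysate samples (495 µg) were exposed to fragment at 200 µM or vehicle for 3 h, then to Biotin-Ahx-Ub-VS at 0.5 µM final for 1 h, before NeutrAvidin enrichment of labelled DUBs, LysC and trypsin digestion, and diaPASEF LC-MS/MS.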

[2] = biological target: ATXN3 (UniProt P54252)
Chain of ATXN3 (P54252 whole entry): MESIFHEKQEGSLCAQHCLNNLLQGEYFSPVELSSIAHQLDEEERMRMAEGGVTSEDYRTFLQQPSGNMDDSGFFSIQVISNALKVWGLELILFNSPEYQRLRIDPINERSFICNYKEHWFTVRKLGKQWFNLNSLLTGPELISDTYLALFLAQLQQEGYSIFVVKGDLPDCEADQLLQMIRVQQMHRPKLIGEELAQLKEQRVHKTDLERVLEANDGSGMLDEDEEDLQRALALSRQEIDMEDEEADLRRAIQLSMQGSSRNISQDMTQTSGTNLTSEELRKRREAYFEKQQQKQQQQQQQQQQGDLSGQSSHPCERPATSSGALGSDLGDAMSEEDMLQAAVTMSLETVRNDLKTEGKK
Procedure, shortened: as §1

[3] = biological target: T2, BAP1 (UniProt Q92560)
T2 sequence (whole entry): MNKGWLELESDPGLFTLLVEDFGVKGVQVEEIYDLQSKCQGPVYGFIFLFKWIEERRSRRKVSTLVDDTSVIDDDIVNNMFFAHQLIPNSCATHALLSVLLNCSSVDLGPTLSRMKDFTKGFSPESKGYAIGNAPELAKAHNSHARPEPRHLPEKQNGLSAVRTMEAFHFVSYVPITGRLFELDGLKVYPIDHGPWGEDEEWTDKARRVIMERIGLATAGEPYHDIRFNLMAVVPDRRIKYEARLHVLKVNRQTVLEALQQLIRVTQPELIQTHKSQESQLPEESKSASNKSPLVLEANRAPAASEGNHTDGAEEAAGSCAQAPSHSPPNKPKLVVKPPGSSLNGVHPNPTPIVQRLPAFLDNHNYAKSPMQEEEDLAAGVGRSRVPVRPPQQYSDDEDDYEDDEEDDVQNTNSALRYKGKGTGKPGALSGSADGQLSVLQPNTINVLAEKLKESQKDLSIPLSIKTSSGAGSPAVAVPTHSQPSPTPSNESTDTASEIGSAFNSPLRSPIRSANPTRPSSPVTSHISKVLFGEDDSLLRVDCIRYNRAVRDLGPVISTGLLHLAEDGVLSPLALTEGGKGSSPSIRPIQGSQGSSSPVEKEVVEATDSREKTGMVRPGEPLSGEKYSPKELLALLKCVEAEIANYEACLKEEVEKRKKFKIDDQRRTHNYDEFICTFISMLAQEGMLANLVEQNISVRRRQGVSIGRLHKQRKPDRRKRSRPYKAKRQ
Procedure, shortened: as §1

[4] = biological target: EIF3F (UniProt O00303)
Chain of EIF3F (O00303 whole entry): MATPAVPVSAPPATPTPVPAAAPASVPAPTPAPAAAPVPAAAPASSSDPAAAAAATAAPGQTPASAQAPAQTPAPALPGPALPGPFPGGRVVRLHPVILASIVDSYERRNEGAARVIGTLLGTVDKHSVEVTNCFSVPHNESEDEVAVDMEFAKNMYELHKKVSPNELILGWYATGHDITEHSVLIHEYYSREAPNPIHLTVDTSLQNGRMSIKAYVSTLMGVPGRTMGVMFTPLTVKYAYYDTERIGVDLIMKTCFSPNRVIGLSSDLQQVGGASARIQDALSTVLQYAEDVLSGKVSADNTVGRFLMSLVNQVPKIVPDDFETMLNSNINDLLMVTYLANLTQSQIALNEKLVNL
Procedure, shortened: as §1

[5] = biological target: EIF3H (UniProt O15372)
Chain of EIF3H (O15372 whole entry): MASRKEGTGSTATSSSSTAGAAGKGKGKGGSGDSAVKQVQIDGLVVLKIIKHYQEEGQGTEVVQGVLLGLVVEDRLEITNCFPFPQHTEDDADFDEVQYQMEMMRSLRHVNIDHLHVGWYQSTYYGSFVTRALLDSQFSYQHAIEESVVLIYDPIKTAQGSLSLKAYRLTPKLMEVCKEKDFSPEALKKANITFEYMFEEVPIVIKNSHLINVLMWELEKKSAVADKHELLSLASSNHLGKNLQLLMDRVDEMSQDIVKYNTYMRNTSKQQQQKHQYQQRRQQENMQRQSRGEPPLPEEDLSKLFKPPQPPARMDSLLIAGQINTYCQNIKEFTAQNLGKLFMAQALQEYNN
Procedure, shortened: as §1

[6] = biological target: T3, FAM105A (UniProt Q9NUU6)
T3 sequence (whole entry): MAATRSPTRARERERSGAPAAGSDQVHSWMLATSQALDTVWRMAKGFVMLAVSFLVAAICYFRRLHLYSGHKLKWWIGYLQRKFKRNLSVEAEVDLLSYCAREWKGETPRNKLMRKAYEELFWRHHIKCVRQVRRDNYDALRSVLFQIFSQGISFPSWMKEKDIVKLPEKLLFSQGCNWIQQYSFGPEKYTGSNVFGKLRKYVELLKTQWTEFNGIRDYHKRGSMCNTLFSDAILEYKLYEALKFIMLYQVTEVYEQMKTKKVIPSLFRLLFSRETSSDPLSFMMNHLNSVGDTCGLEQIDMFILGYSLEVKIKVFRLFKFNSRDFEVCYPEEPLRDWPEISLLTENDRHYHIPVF
Procedure, shortened: as §1

[7] = biological target: OTUB1 (UniProt Q96FW1)
Chain of OTUB1 (Q96FW1 whole entry): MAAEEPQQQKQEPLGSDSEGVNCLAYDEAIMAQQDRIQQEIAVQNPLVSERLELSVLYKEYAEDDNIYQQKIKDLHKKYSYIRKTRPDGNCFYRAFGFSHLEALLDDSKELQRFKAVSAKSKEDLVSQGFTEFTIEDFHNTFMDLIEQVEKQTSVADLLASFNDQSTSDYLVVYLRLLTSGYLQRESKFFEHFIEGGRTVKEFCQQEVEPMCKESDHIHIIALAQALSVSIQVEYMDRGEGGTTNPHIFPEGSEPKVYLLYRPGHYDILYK
Procedure, shortened: as §1

[8] = biological target: T4, OTUD4 (UniProt Q01804)
T4 sequence (whole entry): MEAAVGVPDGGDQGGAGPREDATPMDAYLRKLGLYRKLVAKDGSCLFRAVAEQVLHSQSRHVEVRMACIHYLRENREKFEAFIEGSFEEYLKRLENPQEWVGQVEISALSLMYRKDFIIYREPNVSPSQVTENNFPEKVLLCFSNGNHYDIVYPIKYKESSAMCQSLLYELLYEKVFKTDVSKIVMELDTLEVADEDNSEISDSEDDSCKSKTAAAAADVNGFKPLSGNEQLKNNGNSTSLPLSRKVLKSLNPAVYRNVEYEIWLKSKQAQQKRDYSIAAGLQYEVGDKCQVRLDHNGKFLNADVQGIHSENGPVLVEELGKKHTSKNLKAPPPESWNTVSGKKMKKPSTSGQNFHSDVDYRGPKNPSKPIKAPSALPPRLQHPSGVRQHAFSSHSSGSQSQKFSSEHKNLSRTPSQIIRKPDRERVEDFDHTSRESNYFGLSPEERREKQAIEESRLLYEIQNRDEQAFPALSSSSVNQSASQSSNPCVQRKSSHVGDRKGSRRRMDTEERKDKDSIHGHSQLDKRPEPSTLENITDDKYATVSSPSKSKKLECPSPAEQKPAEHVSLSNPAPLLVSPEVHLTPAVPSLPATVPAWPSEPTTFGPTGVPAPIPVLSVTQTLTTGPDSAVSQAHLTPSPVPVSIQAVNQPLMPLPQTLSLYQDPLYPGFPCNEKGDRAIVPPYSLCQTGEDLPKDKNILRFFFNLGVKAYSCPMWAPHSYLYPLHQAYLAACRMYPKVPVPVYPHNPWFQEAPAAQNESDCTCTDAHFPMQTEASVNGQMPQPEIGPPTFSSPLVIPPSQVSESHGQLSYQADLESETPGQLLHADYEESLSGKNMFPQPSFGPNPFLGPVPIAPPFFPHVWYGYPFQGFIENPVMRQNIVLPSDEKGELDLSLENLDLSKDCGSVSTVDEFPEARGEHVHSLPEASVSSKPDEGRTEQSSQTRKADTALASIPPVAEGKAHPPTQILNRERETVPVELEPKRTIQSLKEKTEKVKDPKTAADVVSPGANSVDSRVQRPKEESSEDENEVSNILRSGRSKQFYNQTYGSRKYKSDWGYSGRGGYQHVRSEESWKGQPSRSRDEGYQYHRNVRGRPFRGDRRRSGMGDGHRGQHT
Procedure, shortened: as §1

[9] = biological target: T5, OTUD5 (UniProt Q96G74)
T5 sequence (whole entry): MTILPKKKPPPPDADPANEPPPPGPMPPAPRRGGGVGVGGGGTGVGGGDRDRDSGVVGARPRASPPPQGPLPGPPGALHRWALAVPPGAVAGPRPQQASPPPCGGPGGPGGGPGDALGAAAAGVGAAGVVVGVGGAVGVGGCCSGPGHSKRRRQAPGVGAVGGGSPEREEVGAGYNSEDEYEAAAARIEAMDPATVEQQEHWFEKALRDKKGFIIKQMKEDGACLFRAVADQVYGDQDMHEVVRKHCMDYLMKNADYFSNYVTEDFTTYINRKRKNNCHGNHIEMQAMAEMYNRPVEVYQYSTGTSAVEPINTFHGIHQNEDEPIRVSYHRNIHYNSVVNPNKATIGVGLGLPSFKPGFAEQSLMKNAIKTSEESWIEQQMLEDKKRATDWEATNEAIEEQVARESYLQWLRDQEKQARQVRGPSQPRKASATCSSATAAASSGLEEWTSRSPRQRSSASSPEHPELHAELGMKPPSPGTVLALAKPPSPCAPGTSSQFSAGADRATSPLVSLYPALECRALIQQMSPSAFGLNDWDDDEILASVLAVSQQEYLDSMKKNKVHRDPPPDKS
Procedure, shortened: as §1

Measured: log2 ratio of Biotin-Ahx-Ub-VS probe labelling

CN(CCc1ncc(Br)cn1)C(=O)CCl.Cl
inactive: [1] -0.0179 | [2] -0.617 | [3] -0.611 | [4] -0.295 | [5] 0.145 | [6] 0.245 | [7] 0.000215 | [8] -0.616 | [9] -0.588
